Results published in PubChem BioAssay (NCATS).
Inconclusive results are not listed. A number with no mark means an inactive call. Calls of active or inactive are those of the source. The call rests on the fitted dose curve; in most records, active means well fitted inhibition curve with a large enough effect; inconclusive means small, poorly fitted or top-dose-only effect; inactive means flat fitted curve, though single readings scatter. Where a SMILES comes first, the peptide text is derived from it. Bridges are numbered along the chain shown (N, C = ends). [ ]: non-standard residue; d: D form. NMeY = CN[CH](Cc1ccc(O)cc1)C(=O)O

Legend:
[1] = system: HEK293; assay: Cytotoxic Profiling of Annotated Libraries Using Quantitative High-Throughput Screening (AID 1296008); settings: Five cell lines viability, CellTiter-Glo ATP luminescence, 48-72 h; max response: hits give low values; further: potency means the concentration at half of the fitted maximal effect; on max response: on the % scale 0 is the no-effect control and ±100 the full control effect
Procedure, shortened: (§1)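 Compounds were pin-transferred onto cells and incubated 48 or 72 hr at 37 degree Celsius, 95% humidity. CellTiter-Glo was added, plates sat 10 min at room temperature, then ATP-coupled luminescence was imaged as the viability read-out.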

[2] = system: HaCat; assay: as above; settings: Five cell lines viability, CellTiter-Glo ATP luminescence, 48-72 h; max response: hits give low values
Procedure, shortened: as §1

[3] = system: KB-3-1; assay: as above; settings: Five cell lines viability, CellTiter-Glo ATP luminescence, 48-72 h; max response: hits give low values
Procedure, shortened: as §1

[4] = system: NIH3T3; assay: as above; settings: Five cell lines viability, CellTiter-Glo ATP luminescence, 48-72 h; max response: hits give low values
Procedure, shortened: as §1

[5] = system: HACAT; assay: qHTS assay to identify novel small-molecules to repurpose for Merkel cell carcinoma treatment (AID 1296009); settings: MCC and control cell lines, CellTiter-Glo viability, 72 h; series mostly up to 44.8 µM
Procedure, shortened: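 Luminescence from CellTiter-Glo, read 10 min after addition at room temperature, reported viability following a 72 hr, 37 degree celsius treatment with NPC or MIPE compounds in titration; values normalized to plate controls.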
Further: nearly all actives have a fitted effect of over 60% in size.

CC(=O)O[C@@H]1[C@H](O)[C@@H](O[C@@H]2O[C@@H](C)[C@H](O[C@@H]3OC[C@@H](O)[C@H](O[C@@H]4OC[C@@H](O)[C@H](O)[C@H]4O)[C@H]3O)[C@@H](O[C@@H]3O[C@H](CO)[C@@H](O)[C@H](O)[C@H]3O)[C@H]2O)[C@H](OC(=O)[C@]23CCC(C)(C)C[C@H]2C2=CCC4[C@@]5(C)CC[C@H](O[C@@H]6O[C@H](C(=O)O)[C@@H](O)[C@H](O[C@@H]7OC[C@@H](O)[C@H](O)[C@H]7O)[C@H]6O[C@@H]6O[C@H](CO)[C@H](O)[C@H](O)[C@H]6O)[C@@](C)(C=O)C5CC[C@@]4(C)[C@]2(C)CC3)O[C@@H]1C (some centres undefined)
max response [1]: -5.31% | max response [2]: 0.448% | max response [3]: -1.2% | outcome [4]: inactive

CN1c2ccccc2C(=O)N2CCC3c4ccccc4NC3C21 (centres undefined)
Potency [1]: 2.55 µM (active) | Potency [2]: 2.02 µM (active) | Potency [3]: 3.6 µM (active) | Potency [4]: 7.18 µM (active)

C=C(F)c1sc(CNCCCNc2cc(=O)c3ccccc3[nH]2)c(C)c1Br
Potency [1]: 6.51 µM (active) | max response [2]: -0.153% | Potency [3]: 16.4 µM (active) | max response [4]: -1.77%

COC(=O)N1CCC(n2ncc3c(N4CCOCC4)nc(-c4ccc(NC(=O)Nc5ccc(CO)cc5)cc4)nc32)CC1
Potency [1]: 0.058 µM (active) | Potency [2]: 3.66 µM (active) | Potency [3]: 0.231 µM (active) | Potency [4]: 1.46 µM (active)

CC1=CC(=O)CC(C)(C)C1CCC(C)O[C@@H]1O[C@H](CO[C@@H]2OC[C@@H](O)[C@H](O)[C@H]2O)[C@@H](O)[C@H](O)[C@H]1O (some centres undefined)
max response [1]: -8.79% | max response [2]: 4.17% | max response [3]: 1.12% | max response [4]: 3.34%

CCC(C)C(=O)OC1CC(O)C23C4OCC5(C(O)CC2C1(C)C(O)O4)C3C(=O)C(O)C1(C)C(O)(c2ccoc2)CC2OC251 (centres undefined)
Potency [1]: 1.72 µM (active) | Potency [2]: 4.85 µM (active) | Potency [3]: 0.968 µM (active) | Potency [4]: 3.06 µM (active)

C[C@@H]1N[C@H]2N(C1=O)c1ccccc1[C@@]2(O)C[C@@H]1C(=O)N[C@@H](C)c2nc3ccccc3c(=O)n21
max response [1]: -21.5% | max response [2]: 1.5% | outcome [3]: inactive | max response [4]: -0.438%

CC(=O)O[C@@H]1CC(C)=C2[C@H]1[C@H](C)CC[C@H]2/C=C(\C)C(=O)O
max response [1]: -2.45% | max response [2]: -15.4% | max response [3]: 7.61% | max response [4]: -9.33%

CCN1CCN(Cc2ccc(NC(=O)c3ccc(C)c(/C=C/c4cnc5[nH]ccc5c4OC)c3)cc2C(F)(F)F)CC1
Potency [1]: 1.46 µM (active) | Potency [2]: 5.8 µM (active) | Potency [3]: 18.4 µM (active) | Potency [4]: 5.17 µM (active)

CO[C@H]1C[C@@H]2CC[C@@H](C)[C@@](O)(O2)C(=O)C(=O)N2CCCC[C@H]2C(=O)O[C@H]([C@H](C)C[C@@H]2CC[C@H](n3cnnn3)[C@H](OC)C2)CC(=O)[C@H](C)/C=C(\C)[C@@H](O)[C@@H](OC)C(=O)[C@H](C)C[C@H](C)/C=C/C=C/C=C/1C
Potency [1]: 0.0252 µM (active) | max response [2]: -3.38% | max response [3]: -0.0133% | max response [4]: 0.445%

Cc1c(CN2CCN(C(=O)C(C)O)CC2)sc2c(N3CCOCC3)nc(-c3cnc(N)nc3)nc12 (centres undefined)
Potency [1]: 0.651 µM (active) | Potency [2]: 2.31 µM (active) | Potency [3]: 0.58 µM (active) | Potency [4]: 1.3 µM (active)

COC(=O)C1=CO[C@@H](O[C@@H]2O[C@H](CO)[C@@H](O)[C@H](O)[C@H]2O)[C@@H]2C(COC(C)=O)=C[C@H](O)[C@H]12
max response [1]: -2.65% | outcome [2]: inactive | outcome [3]: inactive | outcome [4]: inactive | Potency [5]: inactive

CCCCNc1ncc2c(-c3ccc(F)cc3)nn(CC3CCC(N)CC3)c2n1 (centres undefined)
max response [1]: -110% | Potency [2]: 10 µM (active) | Potency [3]: 2.82 µM (active) | Potency [4]: 6.32 µM (active)

C[C@H]1[C@H](O)O[C@@H]2O[C@@]3(C)CC[C@H]4[C@H](C)CC[C@@H]1[C@@]24OO3
Potency [1]: 1.84 µM (active) | Potency [2]: 6.51 µM (active) | Potency [3]: 16.4 µM (active) | Potency [4]: 13 µM (active)

CCCOc1ccc(-c2nc(OC)c3ccccc3n2)cc1
max response [1]: 4.19% | max response [2]: -0.801% | outcome [3]: inactive | max response [4]: 1.75%

O=C(COc1cccc2c(=O)[nH]ccc12)c1ccccc1
max response [1]: -5.18% | max response [2]: -15.5% | max response [3]: 7.28% | max response [4]: 1.93%

CC(Cc1cc2c(c(C(N)=O)c1)N(CCCO)CC2)NCCOc1ccccc1OCC(F)(F)F (centres undefined)
Potency [1]: 23.1 µM (active) | max response [2]: 2.13% | max response [3]: -19.6% | max response [4]: 2.09%

CO[C@H]1C[C@@H]2CC[C@@H](C)[C@@](O)(O2)C(=O)C(=O)N2CCCC[C@H]2C(=O)O[C@H]([C@H](C)C[C@H]2CC[C@@H](OP(C)(C)=O)[C@H](OC)C2)CC(=O)[C@H](C)/C=C(\C)[C@@H](O)[C@@H](OC)C(=O)[C@H](C)C[C@H](C)/C=C/C=C/C=C/1C
Potency [1]: 0.0064 µM (active) | max response [2]: -3.04% | max response [3]: 4.5% | max response [4]: -2.54%

O=C(C(c1ccccc1)c1ccccc1)N1CCN(CC(O)COc2cccc3ncccc23)CC1 (centres undefined)
Potency [1]: 6.51 µM (active) | max response [2]: -24.2% | max response [3]: -28.1% | max response [4]: -26.9%

Nc1nc2c(c(N3CCNCC3)n1)CCC1=C2[C@@H]2CCCC[C@@H]2O1
Potency [1]: 18.4 µM (active) | outcome [2]: inactive | max response [3]: -5.74% | max response [4]: -4.38% | Potency [5]: inactive

CC1(C)CCC(C)(C)c2cc(C3(c4ccc(C(=O)O)cc4)OCCO3)ccc21
max response [1]: -82.5% | outcome [2]: inactive | max response [3]: 9.31% | max response [4]: -24.2% | Potency [5]: inactive

CC(=O)OC1C(O)CC2(C)C(CCC(C)C23Cc2c(O)cc(CO)c(C=O)c2O3)C1(C)C (centres undefined)
max response [1]: -11.5% | max response [2]: -3.73% | max response [3]: 6.45% | outcome [4]: inactive

O=C(/C=C/c1cccc(S(=O)(=O)Nc2ccccc2)c1)NO
Potency [1]: 3.99 µM (active) | Potency [2]: 5.02 µM (active) | Potency [3]: 2.82 µM (active) | Potency [4]: 7.96 µM (active)

CC[C@@H](N)CNc1ccnc(-c2cc(-c3cnn(C)c3)ccc2O)n1
Potency [1]: 5.17 µM (active) | Potency [2]: 5.8 µM (active) | Potency [3]: 4.61 µM (active) | Potency [4]: 14.6 µM (active)

Cc1nc([C@](C)(O)CO)sc1-c1cnc(N)c(O[C@H](C)c2cc(F)ccc2-n2nccn2)c1
Potency [1]: 13 µM (active) | Potency [2]: 14.6 µM (active) | Potency [3]: 18.4 µM (active) | Potency [4]: 2.06 µM (active)

C[C@@H]1C(=O)O[C@H](C)[C@H]1CC(=O)[C@](C)(O)[C@H]1CC[C@@]2(O)C3=CC(=O)[C@@H]4C[C@@H](O)[C@@H](O)C[C@]4(C)C3CC[C@]12C (some centres undefined)
max response [1]: -19.4% | max response [2]: -15.8% | max response [3]: -2.99% | max response [4]: 1.5%

NC(=O)c1csc(C2OC(CO)C(O)C2O)n1 (centres undefined)
max response [1]: -9.16% | max response [2]: 2.41% | outcome [3]: inactive | max response [4]: -7.35%

COc1ccc(-c2cnc3ccc(NCc4ccc(S(N)(=O)=O)cc4)nn23)cc1OC
max response [1]: -0.271% | outcome [2]: inactive | max response [3]: -8.36% | max response [4]: -14% | Potency [5]: inactive

Cc1cc(C)c2c(N)c(C(=O)NCc3ccc(Cl)cc3)sc2n1
max response [1]: -96.1% | max response [2]: -6.45% | max response [3]: -4.61% | max response [4]: -1.38%

O=[N+]([O-])c1cccc2[nH]c(CNc3nc(N4CCOCC4)nc4c3ncn4-c3ccsc3)nc12
Potency [1]: 0.058 µM (active) | Potency [2]: 0.461 µM (active) | Potency [3]: 0.164 µM (active) | Potency [4]: 0.259 µM (active)

C[C@@H]1CCN(C(=O)N2CCCC2)C[C@@H]1N(C)c1ncnc2[nH]ccc12
max response [1]: -16.9% | outcome [2]: inactive | max response [3]: 6.14% | max response [4]: -9.02% | Potency [5]: inactive

CO/N=C(/C(=O)N[C@@H]1C(=O)N2C(C(=O)O)=C(Cn3ccc(=N)n3CCO)CS[C@H]12)c1csc(N)n1
max response [1]: -94.3% | outcome [2]: inactive | max response [3]: -6.11% | outcome [4]: inactive | Potency [5]: inactive

COC1C(CO)OC(n2cnc3c(=O)[nH]cnc32)C1O (centres undefined)
max response [1]: 0.852% | max response [2]: -1.42% | max response [3]: 2.15% | max response [4]: -5.01%

CC(O)/C=C/C1C(C)C(O[C@@H]2O[C@H](CO)[C@@H](O)[C@H](O)[C@H]2O)C(O)CC1(C)C (some centres undefined)
max response [1]: -16.1% | max response [2]: 1.9% | max response [3]: 3.1% | max response [4]: 0.539%

CCC(C)C1NC(=O)C2CCCN2C(=O)C(NC(C)=O)C(C)OC(=O)C(Cc2ccc(OC)cc2)N(C)C(=O)C2CCCN2C(=O)C(C(C)C)NC1=O (centres undefined) (Ac-TPIVP[NMeY](Me); ester 1-C; configuration not given here)
max response [1]: -18.8% | outcome [2]: inactive | max response [3]: -2.69% | outcome [4]: inactive | Potency [5]: inactive

C=C(C(=O)O)C1CCC2(C)CCCC(C)(O)C2C1 (centres undefined)
max response [1]: -4.4% | outcome [2]: inactive | outcome [3]: inactive | outcome [4]: inactive | Potency [5]: inactive

COCCN1CCN(Cc2ccc(-c3n[nH]c4c3C(=O)c3c(NC(=O)NN5CCOCC5)cccc3-4)cc2)CC1
Potency [1]: 0.206 µM (active) | Potency [2]: 0.231 µM (active) | Potency [3]: 0.146 µM (active) | Potency [4]: 0.517 µM (active)

CN=C(N)NCCCCC/C=C(/C)CC(C)C1OC(=O)C(C)C(O)/C=C/C(C)C(O)CC(O)C(C)C(O)CCC(C)C(O)CC2(O)OC(CC(OC(=O)CC(=O)O)CC(O)CC(O)C(C)C(O)/C(C)=C/CCC1C)CC(O)C2O (centres undefined)
max response [1]: -1.07% | max response [2]: -0.878% | max response [3]: 1.79% | max response [4]: 1.75%

CC(C)c1cc(CNc2nc(Nc3cc(C4CC4)[nH]n3)cc(N3CCN(C)CC3)n2)on1
Potency [1]: 1.3 µM (active) | Potency [2]: 2.31 µM (active) | Potency [3]: 0.146 µM (active) | Potency [4]: 0.461 µM (active)
